Bioassay records deposited in PubChem by National Center for Advancing Translational Sciences (NCATS).
Shown are actives, neighbours in structure and some others; about 8.2% of the full set was active somewhere.
KB-V1 cytotox – kills drug-selected multidrug resistant KB-V1 cells | actives 3.4% (n = 400,000) | Potency, µM (series often up to 46.1 µM), most hits filed as cytotoxic | KB-V1 MDR cells viability, CellTiter-Glo, 72 h; also: % is scaled to controls: 0 for no effect and ±100 for the full control effect; nearly all actives have a fitted effect of over 60% in size
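Drug-selected KB-V1 cells, grown in DMEM lacking phenol red with 10% FBS, receive compound titrations; after three days at 37 degrees C, surviving cell ATP is quantified by CellTiter-Glo luminescence and responses normalized and curve-fitted.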
ELG1 repair inh – inhibitors of ELG1-dependent DNA repair in HEK293T cells; HEK293T ELG1-luciferase reporter, luminescence, 16 h; DNA damage induced by 5-fluorouridine; Potency, µM (titrated, usually from 46.1 µM), without a hit: top-dose activity change, negative = inhibition, actives largely listed as inhibitors; actives 2.3% (n = 330,000); AID 504467; also: % is scaled to controls: 0 for no effect and ±100 for the full control effect; nearly all actives have a fitted effect of over 55% in size
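Step one: seed 2,000 cells per well. Step two: pin-transfer compound or DMSO alongside 5-fluorouridine. Step three: incubate 16 hr, 37 °C, 5% CO2. Step four: add ONE-Glo, wait 30 min, read luminescence.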
MCF10A rereplic – DNA re-replication induction in MCF 10a cells; MCF 10A DNA re-replication, Hoechst nuclear intensity, 48 h; Potency, µM (top dose mostly 46.1 µM), without a hit: at the top dose activity, positive = re-replication, actives largely listed as activators; actives 2.9% (n = 350,000); AID 624296; also: % of control where 0% means no effect; nearly all actives have a fitted effect of over 50% in size
KB-3-1 tox – kills parental KB-3-1 adenocarcinoma cells; KB-3-1 viability, CellTiter-Glo ATP luminescence, 72 h; Potency, µM (titrated, usually from 46.1 µM), hits mostly cytotoxic; actives 1.4% (n = 400,000); also: % is scaled to controls: 0 for no effect and ±100 for the full control effect; nearly all actives have a fitted effect of over 60% in size
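Cytotoxicity in the drug-sensitive parental line KB-3-1 was scored as loss of CellTiter-Glo luminescence following 72 h incubation with compound. Values come from curve fitting of normalized concentration-response data.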
SW480 rerep – induces DNA re-replication in SW480 colon adenocarcinoma cells. SW480 DNA re-replication, Hoechst DNA content imaging, 48 h. Potency, µM (doses to about 46.1 µM), for the others: top-dose re-replication activation, usual class: activators. actives 1.8% (n = 340,000). AID 624297; also: % of control where 0% means no effect; nearly all actives have a fitted effect of over 55% in size
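Treated cells incubate 48 hr (37 C, 5% CO2), are stained 40 min with Hoechst, and nuclear fluorescence is enumerated; a rise in nuclei with high DNA signal marks re-replication.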
Numbers without * were called inactive; i = inactive; ? = inconclusive; . = no result shown; [ ] = remark or other dose. Calls follow the shape of the dose curve; as a rule, active = well fitted curve in the direction sought with a large enough effect; inconclusive = small, poorly fitted or top-dose-only effect, or another doubt; inactive = no such curve, though single readings can be large; an effect the other way counts as inactive or inconclusive. Potency is read from the fitted curve at half-maximal effect.

SMILES | KB-V1 cytotox | ELG1 repair inh | MCF10A rereplic | KB-3-1 tox | SW480 rerep
CC(/C=N/NC(=O)c1n[nH]c2c1CCC2)=C\c1ccccc1 | 0.21µM* | ? | 0.26µM* | 0.33µM* | 0.73µM*
Cc1ccc(C(=O)N(CN2CCCC2=O)c2ccccc2)cc1C | ? | -2% | 10% | i | 3%
Cc1ccc(CNC(=O)c2ccc3c(=O)c(O)c(-c4ccc(C)cc4)[nH]c3c2)cc1 | ? | -29% | ? | 4.6µM* | ?
C=CC(N)CCC(=O)O (centres undefined) | . | . | -4% | . | -5%[1.84 µM]
Cc1ccc(C(=O)Nn2cnnc2)cc1Cl | ? | 7% | 13% | i | -1%
O=C(N/N=C/c1cccnc1)c1cccc(Br)c1 | ? | ? | -3% | i | -9%
O=c1c2ccccc2c(-c2ccc(O)cc2)nn1-c1cccc(C(F)(F)F)c1 | 13µM* | ? | ? | ? | ?
CCOC(=O)CSc1ncnc2c1c(-c1ccccc1)cn2-c1ccc(OC)cc1 | i | 2% | -3% | i | -2%
Fc1ccc(C2c3cccn3CCN2C(=S)Nc2cccc(Br)c2)cc1 (centres undefined) | ? | ? | 23µM* | ? | -1%
O=[N+]([O-])c1cccc(-c2ccc(C(=S)N3CCN(c4ccccc4)CC3)o2)c1 | i | 0% | ? | i | -13%
O=C(NCc1ccc2c(c1)OCO2)C1CC(c2ccccc2O)=NO1 (centres undefined) | i | 24% | ? | i | -3%
O=C(COc1ccc([N+](=O)[O-])cc1)N1CCN(c2nnc(-c3ccccc3)c3ccccc23)CC1 | i | -13% | 6% | i | -10%
Cc1ccc2occ(/C=N/NC(=O)c3ccc(Cl)cc3)c(=O)c2c1 | ? | ? | 15% | i | -1%
O=C(Nc1cccc(O)c1)C1CC(c2cccc(Br)c2)=NO1 (centres undefined) | i | 16% | -1% | i | 5%
O=C(c1cccc(Cl)c1)N1CCN(c2ccc3c(c2)C2CC3CCN2C(=O)OCc2ccccc2)CC1 (centres undefined) | 16µM* | . | . | ? | .
CC1CCN(CCOCCOc2ccccc2-c2ccccc2)CC1 | 12µM* | -18% | ? | i | 27%
CC1C/C(=C/c2ccncc2)C(=O)/C(=C/c2ccncc2)C1 (centres undefined) | i | 21µM* | 0.46µM* | ? | ?
Cc1cccc(Nc2nc(N)nc(CCl)n2)c1 | i | ? | ? | ? | ?
CCOc1ccc(-c2c[n+]3c(n2-c2ccccc2)CCCCC3)cc1 | ? | ? | 19% | 5.8µM* | -8%
Cc1ccc2[nH]c(CSc3ccccc3)cc(=O)c2c1 | ? | 4% | 12% | i | -5%
O=[N+]([O-])c1nn(-c2ccc3c(c2)OCCO3)n(O)c1=NC1CCCCCC1 | 16µM* | ? | 1% | i | 3%
COC(=O)c1cn(-c2ccccc2)nc1-c1ccc(OC)cc1 | i | 26µM* | 6% | i | -8%
CCOC(=O)[C@@H](NC(=O)/C=C/[C@H]1O[C@@H](n2cc(C)c(=O)[nH]c2=O)C[C@@H]1O)C(C)C | i | . | . | i | .
Cn1c(=O)[nH]c(=O)c2c1nc(N1CCCCC1)n2CCCSc1nnnn1-c1ccccc1 | 9.2µM* | ? | 3% | i | -4%
Cc1ccc(NC(=O)CN(C)C(=O)c2cc(-c3ccco3)nc3ccccc23)cc1 | i | 13µM* | ? | i | -108%
SMILES | KB-V1 cytotox | ELG1 repair inh | MCF10A rereplic | KB-3-1 tox | SW480 rerep
COc1ccc(OC)c(NC(=O)Cc2nn(C)c(=O)c3ccccc23)c1 | ? | ? | 15% | i | -1%
COc1ccccc1CN(CC(=O)NCc1ccc(F)cc1)C(=O)c1csnn1 | i | -4% | 2% | i | -6%
COc1ccc(C2C(C(C)=O)=C(O)C(=O)N2c2nc3ccccc3s2)cc1OC (centres undefined) | i | 5% | 2.3µM* | i | ?
O=C(Nc1ccc(N2CCN(C(=O)c3ccco3)CC2)c(Cl)c1)c1cc2ccccc2o1 | i | 5.2µM* | 9.2µM* | ? | ?
CCCCc1c(-c2ccccc2OC)ncn1Cc1ccc(-c2ccccc2)cc1 | 10µM* | . | . | ? | .
O=C(NCCCN1CCOCC1)c1c(-c2ccccc2)oc2c1C(OCCCCCO)CCC2 (centres undefined) | ? | . | . | i | .
Cc1[nH]c2ccccc2c1/C=C(\C#N)S(=O)(=O)c1ccccc1 | i | 0% | 3% | i | -1%
CC(C)=CCOc1ccc([C@@H]2COc3c(ccc4c3C=CC(C)(C)O4)C2)c(O)c1 | ? | . | 21µM* | ? | -11%
CCC(c1nnnn1-c1c(C)cccc1C)N1CCN(CCN2CCOCC2)CC1 (centres undefined) | i | . | . | i | .
CCC(CC)C(=O)NCc1ccccc1Cl | i | 3% | 0% | i | 3%
Cc1cc(N(C)C)cc(C)c1C=O | i | . | . | i | .
CC1CCCCN1S(=O)(=O)c1ccc(C(=O)Nc2ccccc2-c2nc3ccccc3[nH]2)cc1 (centres undefined) | 23µM* | ? | 0% | ? | -3%
Cc1nc(N2CCN(C(=O)c3ccco3)CC2)c2c3c(sc2n1)CCCC3 | 21µM* | 18µM* | 2% | i | -2%
Cc1cc(N2C(=O)C(O)=C(C(=O)c3cc4ccccc4o3)C2c2ccc(OC(C)C)cc2)no1 (centres undefined) | i | -4% | ? | ? | -8%
c1ccc(-c2nc(NCCCn3ccnc3)c3oc4ccccc4c3n2)cc1 | 5.8µM* | ? | ? | ? | ?
CC(=O)Nc1ccc(Nc2nc3c(S(=O)(=O)c4cccc(Cl)c4)nnn3c3ccsc23)cc1 | i | . | . | i | .
Cc1ccc2nc(-c3ccco3)c(Nc3ccccc3)n2c1 | 10µM* | 7% | 11% | i | ?
O=c1c2ccccc2nc2n1CCN2Cc1ccc(Cl)cc1 | 4.6µM* | -19% | -6% | 16µM* | -13%
Cc1ccc(-c2cn(-c3cccc(Cl)c3)c(S(=O)(=O)CC(=O)Nc3cccc(C)c3)n2)cc1 | ? | . | . | i | .
O=C(Nc1ccn(Cc2c(F)c(F)c(F)c(F)c2F)n1)c1ccc(COc2ccccc2Cl)cc1 | i | -13% | 20% | ? | 0%
CC(=O)c1ccccc1C(=O)N1CCC(CCC(=O)NCc2ccc(F)cc2)CC1 | i | . | . | i | .
Cn1c(O)c(N=NC(=O)c2ccco2)c2ccccc21 | i | ? | ? | i | 31%
Cc1ccc(-c2csc(NCCn3c(-c4ccncc4)nc4ccccc43)n2)cc1 | 21µM* | ? | 2% | ? | 0%
COc1ccc(NC(=O)CN2CCN(Cc3ccccc3)S2(=O)=O)c(OC)c1 | i | . | . | i | .
Cc1ccc(N2CCOCC2)c2c1C(=O)c1ccccc1C2=O | 15µM* | ? | ? | i | 9%
COc1ccc(S(=O)(=O)Nc2cc3c(cc2C(C)=O)OCO3)cc1 | ? | 7% | 18µM* | 7.3µM* | ?
